From PubChem
Rows were chosen to be rich in hits. Some 19% of all compounds tested hit in one or more screens of this group.
ELG1 repair inh = blocks ELG1-dependent DNA repair in HEK293T cells; 330,000 tested, 2.3% active; AID 504467; Potency, µM (doses to about 46.1 µM), most hits filed as inhibitors; HEK293T ELG1-luciferase reporter, luminescence, 16 h; DNA damage induced by 5-fluorouridine; note: nearly all actives have a fitted effect of over 55% in size
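Step one: seed 2,000 cells per well. Step two: pin-transfer compound or DMSO alongside 5-fluorouridine. Step three: incubate 16 hr, 37 °C, 5% CO2. Step four: add ONE-Glo, wait 30 min, read luminescence.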
Giardia kill = kills Giardia lamblia; activity change, % at 7.66 µM, hits read low; 340,000 tested, 0.15% active; Giardia lamblia trophozoite viability; in the data active = activity change below about -80%; inconclusive = between about -30% and that limit;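 note: parasites exposed to compound for two days anaerobically before the ATP read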
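Compounds were tested on trophozoites seeded at 100 cells/well and held 48 hrs at 37 deg C anaerobically. An ATP-based luminescent kit measured the remaining live cells.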
TDP1 block = inhibitors of human tyrosyl-DNA phosphodiesterase TDP1; Q9NUW8; recombinant TDP1, AlphaScreen DNA substrate cleavage; Potency, µM (top dose mostly 130 µM), hits mostly inhibitors; 350,000 tested, 0.28% active; AID 485290; note: nearly all actives have a fitted effect of over 40% in size
Target sequence (Q9NUW8 whole entry, looked up): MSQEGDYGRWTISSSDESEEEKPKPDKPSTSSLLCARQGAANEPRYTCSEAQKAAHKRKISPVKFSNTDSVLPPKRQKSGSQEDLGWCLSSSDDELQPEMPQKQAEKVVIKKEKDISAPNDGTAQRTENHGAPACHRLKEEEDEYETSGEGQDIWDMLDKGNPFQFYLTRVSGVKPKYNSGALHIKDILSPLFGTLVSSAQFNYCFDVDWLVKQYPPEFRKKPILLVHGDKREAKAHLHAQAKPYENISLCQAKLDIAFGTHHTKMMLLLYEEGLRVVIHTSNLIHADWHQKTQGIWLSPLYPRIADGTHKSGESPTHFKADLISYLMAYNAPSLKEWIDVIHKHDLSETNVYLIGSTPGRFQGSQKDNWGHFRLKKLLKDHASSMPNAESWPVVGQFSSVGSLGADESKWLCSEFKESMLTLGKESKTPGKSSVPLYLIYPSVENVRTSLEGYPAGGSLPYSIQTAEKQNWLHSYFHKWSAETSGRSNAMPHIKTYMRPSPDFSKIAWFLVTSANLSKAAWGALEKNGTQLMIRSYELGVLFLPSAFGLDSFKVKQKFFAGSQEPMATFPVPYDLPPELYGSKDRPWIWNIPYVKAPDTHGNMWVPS
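Compounds were preincubated with Tdp1 (1 nM final) for 15 min at room temperature before substrate (15 nM final) started a 5 min reaction; beads (10 ug/ml final) were then added for 10 min before AlphaScreen detection.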
IL1B secr inh = blocks inflammasome-driven IL-1 beta release. THP-1 LPS/ATP IL-1B secretion, AlphaLISA, 16 h; stronger effect = lower value. activity change, % at 57.5 µM. 360,000 tested, 4.7% active. AID 743279; in the data active = activity change below about -50%; inconclusive = mostly about -30% to -49%
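THP-1 cells pretreated 1 hr with compounds (up to 57.5 uM final), then stimulated with LPS (250 ng/mL final) plus ATP (1.25 mM final); secreted IL-1B measured by AlphaLISA after 16 hr, decreased signal indicating inhibition.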
TDP1 cell noCPT = qHTS for Inhibitors of human tyrosyl-DNA phosphodiesterase 1 (TDP1): qHTS in cells in absence of CPT; 420,000 tested, 15% active; Potency, µM (top dose mostly 46.2 µM), hits mostly inhibitors; AID 686978, 2013; DT40 Tdp1-/- hTDP1 cells, no CPT, ATP luminescence, 48 h; note: nearly all actives have a fitted effect of over 55% in size
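Readout: luminescence from CellTiter-Glo after 30 min in the dark at RT. Cells: DT40 Tdp1-/- with stable hTDP1, 400/well. Exposure: compounds alone, ≥48 hr, 37 °C.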
DT40 TDP1 CPT = DT40-hTDP1 cell growth loss with CPT. chicken DT40 Tdp1-/-;hTDP1 cells + 20 nM CPT, ATP luminescence, 48 h. Potency, µM (top dose mostly 46.2 µM), actives largely listed as inhibitors. 420,000 tested, 12% active. AID 686979; note: nearly all actives have a fitted effect of over 55% in size
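Cell growth measured by CellTiter-Glo luminescence after a minimum 48 h, 37 C compound exposure with 20 nM CPT in Tdp1-knockout DT40 cells stably expressing hTDP1, seeded 400/well; qHTS titration format.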
Numbers stand for hits; . = inactive; ? = inconclusive; / = no result shown; ! = not active in a repeat. Unless noted, calls come from the whole dose curve; as a rule, active = well fitted curve in the direction sought with a large enough effect; inconclusive = small, poorly fitted or top-dose-only effect, or another doubt; inactive = no such curve, though single readings can be large; an effect the other way counts as inactive or inconclusive.

SMILES	ELG1 repair inh	Giardia kill	TDP1 block	IL1B secr inh	TDP1 cell noCPT	DT40 TDP1 CPT
Cn1cc(C2=C(c3ccc(Cl)cc3Cl)C(=O)NC2=O)c2ccccc21	?	.	.	.	11.2µM!	?
Cc1ccc(S(=O)(=O)Nc2ccc3c(c2)C(=O)N([C@@H](C)CO)C[C@@H](C)[C@@H](CN(C)S(=O)(=O)c2ccccc2)OCCCC[C@H](C)O3)cc1	/	/	/	.	10µM	8.2µM
O=C(COC(=O)c1ccc2c(c1)S(=O)(=O)N=C1CCCCCN12)NCCc1ccc(F)cc1	.	.	.	.	.	.
CCOC(=O)c1cc2c(=O)n3ccccc3nc2n(CC2CCCO2)c1=NC(=O)c1ccccc1C (centres undefined)	/	/	.	/	.	.
Cc1ccc(-c2nc3c(Cl)cc(C(F)(F)F)cn3c2Cc2ccccc2C(F)(F)F)cc1	/	/	/	.	.	.
Cc1cccc(C)c1N1CCN(c2ccc3nnc(C(F)(F)F)n3n2)CC1	?	.	.	.	20.6µM	20.6µM
Cc1cc(C)c2nc(-c3ccccn3)cc(C(=O)Nc3ccc(S(=O)(=O)Nc4cc(C)on4)cc3)c2c1	.	.	.	.	.	?
Clc1ccc2nnnc(-c3ccccc3)c2c1	?	.	.	-99.6	4.11µM	3.26µM
CCOc1ccccc1CNC(=O)c1ccc2nc(N3CCOCC3)sc2c1	?	.	/	.	?	?
CC1Cc2ccccc2N1C(=O)CSc1nn2c(=O)c(C(C)(C)C)nnc2s1 (centres undefined)	.	.	.	-96.4	?	?
Cc1ccc(C2c3c(C)nn(-c4ccc([N+](=O)[O-])cc4)c3N=C3C(=O)Nc4ccccc4N32)cc1 (centres undefined)	?	/	.	/	/	/
O=C(CCNC(=O)c1ccccc1Cl)Nc1nc(-c2ccc3ccccc3c2)cs1	.	.	.	?	?	?
CCCOc1ccc(CNC(=S)NCc2ccc(OC(C)C)cc2)cc1	.	.	.	.	18.4µM	?
COC(=O)c1cc2oc(C)cc2n1CC(=O)Nc1ccc(C(C)C)cc1	/	/	.	/	21µM	7.3µM
CCOc1ccc(N2C(=O)CC(Sc3nccc(C)n3)C2=O)cc1 (centres undefined)	.	.	.	.	?	?
CCOC(=O)c1c(-c2ccccc2Cl)cn2ccccc12	.	.	.	.	?	?
Cc1ccc(NC(=O)CSC2=C(C#N)C(c3ccco3)C3=C(CCCC3=O)N2)cc1 (centres undefined)	?	.	.	-52	?	.
O=C(CSCc1cccc(Cl)c1)N/N=C/c1ccc(OCC(=O)N2CCCCC2)cc1	.	.	.	-73.7	15.8µM	16.4µM
COc1ccc(CN2CCc3c(c(=O)n4ncc(C(=O)N5CCN(c6ccccc6OC)CC5)c4n3C)C2)cc1	/	/	.	/	12µM	16µM
COc1ccccc1C(=O)NC(=O)COC(=O)c1ccc(Cl)nc1	.	.	/	.	.	.
CNC(=O)C1CC(=O)N(CCc2ccc(OC)c(OC)c2)C(=Nc2ccc(F)cc2)S1 (centres undefined)	.	.	.	-76.9	?	.
Cc1ccc(NC(=O)Nc2nnc(N3CCCC3)s2)cc1C	/	/	.	/	.	.
COc1ccc(NC(=O)c2c3c(nc4ccccc24)CCN(Cc2ccccc2)C3)c(OC)c1	?	.	.	.	?	16µM
O=C(CCc1nc(-c2ccccc2F)no1)Nc1cccc(C(F)(F)F)c1	/	/	.	/	15µM	18µM
N#Cc1cccc(Nc2c3c(nc4ccccc24)CCC3)c1	?	.	/	-58.6	?	?
SMILES	ELG1 repair inh	Giardia kill	TDP1 block	IL1B secr inh	TDP1 cell noCPT	DT40 TDP1 CPT
Cc1cccc(C)c1Nc1sc(C(=O)c2ccccc2)c(N)c1S(=O)(=O)c1ccccc1	/	/	.	/	3.7µM	4.6µM
CCCCNC(=O)CC1Nc2cc(C)c(C)cc2NC1=O (centres undefined)	/	/	/	/	5.2µM	4.6µM
CCOC(=O)c1c(NC(C)=O)sc2c1C1CCN2CC1	/	.	/	.	?	?
CCOC(=O)CN(C(=O)CSc1nnc2c(n1)[nH]c1ccccc12)c1ccccc1	.	.	.	.	?	?
O=C(Oc1c(-c2ccccc2)c(=O)n2c3c(cccc13)CC2)c1ccco1	?	.	.	.	?	.
Cc1ccc(F)cc1NC(=O)CN1C(=O)NC2(CCCc3ccccc32)C1=O (centres undefined)	.	.	.	.	.	.
COc1ccc(CNC(=O)C[C@H]2C[C@H](C(=O)N3CCCCC3)[C@@]3(CCc4ccccc4)c4[nH]c5cc(-c6ccco6)ccc5c4CCN3C2=O)cc1OC	?	.	.	.	?	?
COc1cc(/C=N/NC(=O)c2sc(N)c(C#N)c2C)cc(Br)c1O	.	.	.	-77	?	.
Cn1ncc([N+](=O)[O-])c1C(=O)Nc1ccc(-c2ccccc2)cc1	?	.	/	.	.	.
CC1=Nc2ccccc2N=C(NC(=O)CSC(=S)N2CCCCC2)C1c1ccccc1 (centres undefined)	21µM	.	.	.	?	.
CCCCCC1CCC(c2ccc(C(N)=O)cc2)CC1 (centres undefined)	.	.	.	.	.	.
COc1ccc(OC)c(N(CC(=O)NC2CC3CCC2C3)S(=O)(=O)c2ccccc2)c1 (centres undefined)	.	.	/	-67	?	?
CCc1ccc(-n2nc(CO)c(C(=O)NCc3cccnc3)n2)cc1	/	/	.	/	?	?
COc1ccccc1/C=C1\SC(=S)N(CCC(=O)NC2=NCCS2)C1=O	.	.	.	.	.	.
CC(=O)c1ccccc1[N+](=O)[O-]	/	/	.	/	/	/
O=C(COc1ccc2c3c(c(=O)oc2c1)CCC3)NCc1cccnc1	.	.	.	.	.	.
Cc1ccc(NC(=O)C(C)c2ccc([N+](=O)[O-])cc2)cc1Cl (centres undefined)	.	.	.	-104.0	?	?
COCCNC(=O)c1cccc(Nc2nc(-c3ccccc3)c3cc(Cl)ccc3n2)c1	21µM	.	.	-52	9.2µM	15µM
Cc1noc(C)c1-c1nc(Nc2ccncc2)c2ccccc2n1	/	/	28µM	/	?	.
CC1(C(=O)NS(=O)(=O)C2CC2)CCCN(C(=O)c2cccc(OC(F)(F)F)c2)C1 (centres undefined)	/	/	/	-64	3.7µM	?
Cc1ccccc1CN1CCN(Cc2ccc3cccc(F)c3n2)CC1CCO (centres undefined)	.	.	.	.	.	.
O=C(COc1ccc2ccc(=O)oc2c1)N1CCN(c2ccc(F)cc2)CC1	.	.	.	.	23.1µM	?
Cc1ccc(Cn2c(Sc3ncccn3)nc3c2c(=O)[nH]c(=O)n3C)cc1	?	.	.	.	16.4µM	?
CCc1ccccc1NC(=O)Cn1nnc(C(=O)NCc2ccccc2Cl)c1N	/	/	.	/	.	?
